Screens from PubChem.
In the library only some 3.6% were active in any assay of this set; here they are far more common.
MmCpn inh: inhibitors of Methanococcus maripaludis chaperonin TRiC (MmCpn) | purified Mm-Cpn ATPase, ADP Transcreener TR-FRET | AID 504842 | hit rate 0.031% among 330,000 | Potency, µM (doses to about 76.9 µM), for the others: at the highest dose activity, negative = inhibition, hits mostly inhibitors; further: on the % scale 0 is the no-effect control and ±100 the full control effect; nearly all actives have a fitted effect of over 80% in size
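ATPase read-out: TR-FRET ADP immunoassay (anti-ADP Eu cryptate vs ADP-d2), ex 320 nm, em 590/665 nm; signal drops as ADP forms. Enzyme 25 nM, ATP 10 uM, 30 min at 37°C after 10 min compound preincubation.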
aSyn rescue: rescues yeast growth from alpha-synuclein toxicity; Potency, µM (top dose mostly 46.1 µM), for inactives: at the top dose growth rescue (activation), hits mostly activators; Yeast expressing alpha-synuclein, growth rescue, BacTiter-Glo, 24 h; AID 652106; hit rate 0.14% among 370,000; further: % of control where 0% means no effect; nearly all actives have a fitted effect of over 65% in size
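Readout is rescue of growth in alpha-synuclein-expressing yeast, so inhibitors of toxicity appear as activators. Growth after 24 hr at 30 deg C in galactose medium is quantified by luminescence.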
FUS yeast rescue: FUS proteinopathy suppression in yeast | S. cerevisiae FUS-expressing, growth rescue, OD600, 24 h | Potency, µM (doses to about 76.6 µM), usual class: activators | hit rate 0.24% among 390,000 | AID 1347120;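 further: plate controls were DMSO vehicle for no effect and reference control for full effect; nearly all actives have a fitted effect of over 55% in size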
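Galactose (2%) drives FUS expression in yeast precultured in raffinose; seeding density OD 0.005. Test compounds incubated 24hr at 30C and 99% humidity before absorbance at 600 nm was measured.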
Abeta rescue: compounds reversing amyloid beta toxicity in yeast | yeast expressing A-beta42, growth rescue, OD600, 48 h; response scale: 0% DMSO, 100% iron-clioquinol control | Potency, µM (titrated, usually from 46.1 µM), most hits filed as activators | hit rate 0.063% among 410,000; further: nearly all actives have a fitted effect of over 55% in size
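Growth rescue measured by 600 nm absorbance after 48 h yeast culture at 30 C with compound. Values normalized between DMSO and an equimolar ferric chloride plus clioquinol control.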
TDP-43 yeast inh: rescues yeast growth from TDP-43 toxicity; TDP-43 expressing yeast growth rescue, BacTiter-Glo, 24 h; Potency, µM (doses to about 46.1 µM), without a hit: at the highest dose growth rescue (activation), most hits filed as activators; hit rate 1.8% among 410,000; further: % of control where 0% means no effect; nearly all actives have a fitted effect of over 50% in size
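Yeast expressing TDP-43 (pregrown in raffinose, seeded at OD600=0.02 in galactose medium) exposed to compounds 24 hr at 30 deg C. Growth read by BacTiter-Glo luminescence; rescue of toxicity appears as increased signal.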
ClpP mod: qHTS Assay for Activators of ClpP | ATP-dependent Clp protease proteolytic subunit (Bacillus subtilis (strain 168)), P80244 | purified B. subtilis ClpP, FRET peptide cleavage, 20 min | Potency, µM (series often up to 57.5 µM), inactives show top-dose activity change, negative = active | hit rate 1.9% among 340,000 | AID 651965, 2013; active means well fitted falling curve with a large enough effect; inconclusive means small, poorly fitted or top-dose-only effect; inactive means no such curve, though single readings can be large or run the other way; further: the source files actives as falling curves though it sought activators and does not explain the sign; nearly all actives have a fitted effect of over 65% in size
Target sequence (P80244 whole entry, looked up): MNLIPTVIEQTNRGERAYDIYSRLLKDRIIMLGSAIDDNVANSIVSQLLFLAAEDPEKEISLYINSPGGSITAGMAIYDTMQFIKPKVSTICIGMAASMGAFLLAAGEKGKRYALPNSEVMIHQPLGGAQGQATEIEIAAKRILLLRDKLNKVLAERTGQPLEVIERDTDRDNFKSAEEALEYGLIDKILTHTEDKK
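Buffer: 100 mM Tris/HCl pH8, 100 mM KCl, 0.05% low protease BSA, 2.5% glycerol, 0.01% Tween-20. ClpP 10 microg/mL final; 20 min RT; delta FRET normalized to ADEP and DMSO controls.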
* marks the source's active call; other numbers are inactive results; i = inactive; ? = inconclusive; · = not tested or not shown; [ ] = remark or other dose. Unless noted, the call rests on the fitted dose curve; in most records, active means well fitted curve in the direction sought with a large enough effect; inconclusive means small, poorly fitted or top-dose-only effect, or another doubt; inactive means no such curve, though single readings can be large; an effect the other way counts as inactive or inconclusive. Potency means the concentration at half of the fitted maximal effect.

SMILES	MmCpn inh	aSyn rescue	FUS yeast rescue	Abeta rescue	TDP-43 yeast inh	ClpP mod
Oc1ccc(Nc2nc(-c3ccccc3)nc3ccccc23)cc1	3%	2%	i	i	0%	-5%
COc1cc(CNC(=O)c2cc(-c3cc(F)ccc3OC(C)C)n[nH]2)cc(OC)c1	·	-1%	i	i	?	?
COc1ccccc1Cc1c(-c2ccc(C)cc2)nc2c(C)cc(Br)cn12	·	11%	?	i	35µM*	-4%
CCOc1ccc(CN2CCNC(=O)C2CC(=O)NCc2csc(C)n2)cc1 (stereo not drawn)	2%	-8%	·	i	-16%	28µM*
Cc1cc(OCc2cc(C(=O)N(C)C3CCOC3)no2)cc(C)c1Cl (stereo not drawn)	-6%	11%	i	i	13µM*	·
CCN(CC)c1cc(C)c(/C=C/c2ccnc3ccccc23)cc1C	·	3%	·	·	·	-4%
COc1ccc(-n2c(N)c(C(=O)NCC3CCCO3)c3nc4ccccc4nc32)c(OC)c1 (stereo not drawn)	1%	0%	i	i	-8%	32µM*
CCN(CC)C(=O)c1c([N+](=O)[O-])c(C(C)(C)C)nn1C	1%	-6%	i	i	30%	25µM*
O=S(=O)(c1ccccc1F)N1CCN(c2nc(-c3cccs3)nc3ccccc23)CC1	·	-1%	·	·	·	5%
O=CN/C=C/c1cc(O)ccc1O	-12%	2%	i	i	17%	22µM*
COc1ccc(-c2nc(CCNC(=O)c3cccs3)cs2)cc1OC	·	·	i	i	-10%	28µM*
CCN1CCN(CC(=O)c2cc(Cl)ccc2Cl)CC1	1%	-1%	i	i	16%	0%
Cc1ccc2nc(/C(C#N)=C/c3ccc(-c4ccccc4C(=O)O)o3)[nH]c2c1	-8%	0%	i	i	13%	-1%
Clc1ccc(-c2nc3cnccn3c2NC2CCCC2)cc1	-7%	0%	i	i	13µM*	-21%
Cc1nc(-c2ccccc2Cl)sc1C(=O)/C=C/N(C)C	-12%	-64%	i	i	32µM*	1%
CCCCCCCCN1C(=O)[C@@H](CC(=O)NCc2ccccc2)C[C@@]2(C(=O)OC)C1=C[C@H](COCc1ccccc1)O[C@@H]2C	·	·	i	·	·	·
Cn1ncc([N+](=O)[O-])c1C(=O)Nc1ccc2c(c1)OCCO2	-1%	1%	i	i	19%	32µM*
Cc1cc(N2CCN(c3ccccn3)CC2)n2cc(-c3ccccc3)nc2n1	-1%	-1%	i	i	4%	28µM*
COc1cc(OC)c(NC(=O)C(Cc2ccccc2)NS(=O)(=O)c2cccc3nsnc23)cc1Cl (stereo not drawn)	·	·	?	i	8%	1%
CC(=O)N1N=C(c2ccco2)CC1c1ccc(Br)cc1 (stereo not drawn)	-1%	4%	i	i	20µM*	-4%
O=C(c1ccc(Cl)cc1)N1CCC(C(=O)N2CCCc3ccccc32)CC1	1%	-2%	·	i	14µM*	32µM*
O=c1n(Cc2ccc(Cl)cc2)c2ccccc2c2nc(-c3ccccc3)nn12	·	·	i	i	-8%	-20%
CCOC(=O)c1c(NC(=O)c2ccc(C)cc2)sc2c1CCCCC2	·	·	i	i	6%	0%
CCOC(=O)c1c(NC(=S)Nc2ccc(Cl)cc2)sc(C)c1C	-1%	-9%	·	i	17%	-1%
CCOc1ccc2nc(N3CCCC(C(=O)NCCc4ccc(OC)cc4OC)C3)sc2c1 (stereo not drawn)	·	·	i	i	?	2%
SMILES	MmCpn inh	aSyn rescue	FUS yeast rescue	Abeta rescue	TDP-43 yeast inh	ClpP mod
Cc1ccc(NC(=O)C2CCCN(c3ncnc4onc(C)c34)C2)c(Cl)c1 (stereo not drawn)	·	·	i	i	15%	-1%
CCC1CCc2sc(C(=O)N(C)CC(=O)Nc3ccc(OC)cc3)cc2C1 (stereo not drawn)	-1%	24%	i	i	11µM*	-1%
C[C@H]1[C@@H](NS(=O)(=O)c2ccccc2[N+](=O)[O-])CC[C@@]23CCCN2C(=O)CCC[C@@H]13	·	·	i	·	·	·
Cc1cc(=O)oc2cc(OCC(=O)NCc3ccncc3)ccc12	0%	8%	i	i	-11%	22µM*
Cc1ccc(Sc2ccc(N)cc2C#N)cc1	·	13%	·	i	22µM*	?
COc1cc(/C=C(/C#N)C(=O)NCc2ccccc2)cc(OC)c1OC	1%	?	i	i	20µM*	-8%
CC(=O)N(c1ccc(Cl)cc1)c1nc(C)cc(C)c1C#N	1%	5%	i	i	18%	·
Cc1nn(-c2ccccc2)c(OC(=O)c2cccs2)c1S(=O)(=O)c1ccc([N+](=O)[O-])cc1	-1%	-2%	40µM*	i	-31%	0%
CCOc1ccc(C(=O)c2cn(CC(=O)Nc3ccc4c(c3)OCCO4)c3ccc(OC)cc3c2=O)cc1	·	·	i	i	15%	-5%
COc1ccc(C(=O)O/N=C(\N)c2ccc(Br)cc2)cc1	3%	-26%	i	i	2.5µM*	-11%
COc1cc2[nH]c(=O)n(CCC(=O)NC3CCCC3)c(=O)c2cc1OC	0%	-12%	i	i	-8%	28µM*
N#Cc1nc(-c2ccco2)oc1N1CCC(Cc2ccccc2)CC1	3%	2%	i	i	11%	25µM*
Cc1cc(C(=O)CN2CCC(C)CC2)c(C)n1-c1ccc(F)cc1	0%	2%	i	i	16%	1%
Cc1cc(SCC2=NNC(=O)C2)c(Cl)cc1Cl	-2%	6%	35µM*	i	?	0%
Cc1ccc(Sc2ncnc3onc(C)c23)cc1	2%	13%	i	i	?	-3%
CCOC(=O)c1c(-c2ccccc2)oc2ccc(OC)cc12	-2%	-4%	i	i[9.22 µM]	-1%	10µM*
COc1ccc(Cn2ccc3nc(C)c(C(=O)Nc4ccc(OC(F)(F)F)cc4)cc3c2=O)cc1	·	·	i	i	17%	25µM*
Fc1ccc(C(Nc2ccccn2)c2c[nH]c3ccccc23)cc1 (stereo not drawn)	0%	?	i	?	20µM*	-3%
O=C(C[N+]12CCCc3cccc(c31)CCC2)c1ccc2ccc3cccc4ccc1c2c34	·	·	·	·	·	4%
CC(C)(C)C1CCc2c(sc(NC(=O)Cn3nnc(-c4ccccc4Cl)n3)c2C#N)C1 (stereo not drawn)	·	·	i	i	11%	2%
COc1ccccc1Cc1c(-c2ccccc2)nc2ccc(Br)cn12	·	-1%	i	i	35µM*	-8%
O=C(NC(=S)Nc1cccc2cccnc12)c1ccccc1	2%	0%	i	i	15%	2%
Cn1cnc([N+](=O)[O-])c1S(=O)(=O)Oc1ccc(Cl)cc1	·	-24%	i	i	3.2µM*	·
